Bioassay records as filed in PubChem BioAssay.
Chronic BCR inh = qHTS Assay to Find Inhibitors of Chronic Active B-Cell Receptor Signaling | 340,000 compounds, 0.05% hits | Potency, µM (highest dose often 46.1 µM), for the others: top-dose activity change, negative = inhibition, usual class: inhibitors | AID 493014, 2011 | ABC-DLBCL IkBa-CBG/CBR reporter, luminescence ratio, 4 h; active = well fitted inhibition curve with a large enough effect in the signal ratio, with a control signal flat, not every such curve was filed as active; inconclusive = small, poorly fitted or top-dose-only effect, or effect the other way, or a change in a side signal; the % refers to the signal ratio;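 also: potency is read from the fitted curve at half-maximal effect; plate controls were basal doxycycline-induced cells for no effect and cells given 10 µM MG132 for full effect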
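Concentration-response series (up to 46 uM) were applied to TMD8 dual-reporter cells for 4 h at 37C with doxycycline. Green/red ratio, after filter-overlap correction, defined %Activity; red signal alone was normalised to basal cells and zero luminescence.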
Nrf2 activator = qHTS of Nrf2 Activators | Potency, µM (doses to about 46.1 µM), for inactives: at the top dose activation, most hits filed as activators | AREc32 ARE-luciferase reporter (MCF7-derived line), luminescence, 24 h | 410,000 compounds, 0.31% hits | AID 624171, 2012; also: potency is read from the fitted curve at half-maximal effect; % of control where 0% means no effect; nearly all actives have a fitted effect of over 65% in size
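Cells of the AREc32 ARE-luciferase line are plated in OPTI-MEM containing 5% FBS and left overnight at 37 deg C. Compounds are pinned in, incubation continues 24 hr, and firefly luciferase signal is then measured.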
BRCA1 expr act = qHTS Assay to Identify Small Molecule Activators of BRCA1 Expression. 380,000 compounds, 1.1% hits. MCF7-BRCA1-FFLuc reporter, luminescence, 48 h; response scale: scaled: vehicle 0%, 10 µM genistein 100%. Potency, µM (highest dose often 46.1 µM), for the others: at the highest dose activation, hits mostly activators; also: potency is read from the fitted curve at half-maximal effect; nearly all actives have a fitted effect of over 80% in size
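Luminescence from a BRCA1-driven firefly luciferase in MCF7 cells was the read-out, taken 15 min after substrate addition following 48 h compound exposure at 37 °C. Data were normalized to a 10 microM genistein control and DMSO vehicle.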
N370S GC mod = qHTS Assay for Inhibitors and Activators of N370S glucocerebrosidase as a Potential Chaperone Treatment of Gaucher Disease | 330,000 compounds, 0.092% hits | AID 2101, 2009 | Potency, µM (series often up to 59.4 µM), for the others: at the top dose activity change, negative = inhibition, most hits filed as inhibitors | Lysosomal acid glucosylceramidase (Homo sapiens), P04062 | N370S GC spleen homogenate, 4MU-glucoside fluorescence;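 also: potency is read from the fitted curve at half-maximal effect; 0% = full enzyme activity and -100% = no enzyme basal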
a7 integrin act = qHTS for Activators of Integrin-Mediated Alleviation for Muscular Dystrophy; alpha7betagal myoblasts, beta-gal FDG fluorescence, 48 h; Potency, µM (highest dose often 38.3 µM), inactives show at the top dose activation, hits mostly activators; 350,000 compounds, 0.064% hits; AID 624291, 2012;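 also: potency is read from the fitted curve at half-maximal effect; 100% = response of the positive control SU9516; nearly all actives have a fitted effect of over 60% in size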
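alpha7betagal+/- myoblasts (passage 13, 250/well) treated 48 h at 37C with compounds at 1:260 dilution of DMSO stock. Lysed, then beta-galactosidase activity read as FDG fluorescence (ex 480/em 540) after 30 min, with pre-read for autofluorescence.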
IL-2 act = qHTS of IL-2 Activators; 360,000 compounds, 0.065% hits; activation, % (series mostly up to about 46 µM); IL-2 activation reporter assay, cell-based qHTS; stimulated with anti-CD3/CD4/CD28 beads; in transgenic mouse T cells; AID 652025, 2013; in the data active = activation above about 50%; inconclusive = mostly about 30% to 49%; also: 0% is about no effect
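First, unstimulated transgenic mouse T cells were exposed to compound for 60 min. Next, anti-CD3/anti-CD4-coated beads with anti-CD28 were added. Finally, after 18 h at 37 degrees C, EGFP and DsRed were imaged.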
* marks the source's active call; other numbers are inactive results; [ ] = dose if it differs, or a comment. Only some compounds are listed: those with a hit (about 1.4% of all), similar ones and a draw of the others. Unless noted, calls follow the shape of the dose curve; as a rule, active = well fitted curve in the direction sought with a large enough effect; inconclusive = small, poorly fitted or top-dose-only effect, or another doubt; inactive = no such curve, though single readings can be large; an effect the other way counts as inactive or inconclusive.

Screening CC(C)Cn1c(C(C)C)nc([N+](=O)[O-])c1Sc1ccc(Cl)cn1 returned Chronic BCR inh inconclusive, Nrf2 activator inconclusive, BRCA1 expr act -59.8%, N370S GC mod 1.6%, a7 integrin act -52.0% and IL-2 act -0.9.
Screening O=C(Nc1ccc(Cl)cn1)Nc1ccc(Cl)cn1 returned Chronic BCR inh inconclusive, Nrf2 activator 0.6%, BRCA1 expr act 39.0%, N370S GC mod 7.1%, a7 integrin act 12.5% and IL-2 act -1.2.
Screening COc1cc(/C=C/c2nc3ccccc3c(=O)[nH]2)ccc1OC(F)F returned Chronic BCR inh 2.9%, Nrf2 activator -0.3%, BRCA1 expr act 3.16µM*, N370S GC mod 10.0%, a7 integrin act 0.0% and IL-2 act -3.5.
`O=C(N/N=C/c1ccc(O)cc1)c1cc(C2CC2)[nH]n1` gave Chronic BCR inh inconclusive, Nrf2 activator 0.6%, BRCA1 expr act 3.3%, N370S GC mod -7.2%, a7 integrin act -22.8% and IL-2 act -2.4.
O=C(COc1ccccc1Br)NCc1ccccn1 was read as Chronic BCR inh inconclusive, Nrf2 activator 0.1%, BRCA1 expr act 11.2µM*, N370S GC mod 22.8%, a7 integrin act 17.0% and IL-2 act -1.9.
Screening O=C1c2ccccc2C(c2nnnn2C2CCCCC2)N1CCc1ccc(O)cc1 (centres undefined) returned Nrf2 activator 0.1%, BRCA1 expr act -3.9% and IL-2 act 1.6.
Screening CCOC(=O)c1cc2c(=O)c3cc(C)ccc3oc2nc1C returned Chronic BCR inh 0.2%, Nrf2 activator 0.2%, BRCA1 expr act 11.2µM*, N370S GC mod 0.0%, a7 integrin act 18.8% and IL-2 act -0.4.
Screening N#Cc1c(-c2cccs2)cc(-c2ccccn2)nc1N returned Chronic BCR inh 1.0%, Nrf2 activator 7.94µM*, BRCA1 expr act -42.7%, N370S GC mod 2.2%[2.35 µM], a7 integrin act 2.4% and IL-2 act 0.2.
Screening COc1ccccc1NC(=O)C(Cc1ccccc1)NS(=O)(=O)c1ccc2c(c1)c(=O)n(C)c(=O)n2C (centres undefined) returned Nrf2 activator -0.6% and BRCA1 expr act -16.4%.
COc1cc(NC(=O)CN(C)S(=O)(=O)c2ccc3[nH]c4c(c3c2)CCCC4)cc(OC)c1OC was read as Nrf2 activator 6.2%.
`CC(=O)Nc1ccc(Oc2ccccc2)cc1` gave Chronic BCR inh inconclusive, Nrf2 activator 0.2%, BRCA1 expr act 9.1%, N370S GC mod 5.3%, a7 integrin act -4.6% and IL-2 act 1.8.
`Cc1ccc(SCc2cn3cccnc3n2)cc1` gave Chronic BCR inh inconclusive, Nrf2 activator 0.4%, BRCA1 expr act 11.2µM*, N370S GC mod 6.3%, a7 integrin act -6.9% and IL-2 act -0.8.
Screening COc1cc(/C=C2\C(=O)N(c3cccc(C(=O)O)c3)N=C2C)ccc1OCc1ccccc1 returned Nrf2 activator 4.8%, BRCA1 expr act 7.08µM*, a7 integrin act 15.7% and IL-2 act -1.4.
For Cn1cccc1/C=N/NC(=O)c1ccncc1 the results were Chronic BCR inh -0.2%, Nrf2 activator -0.6%, BRCA1 expr act 0.7%, N370S GC mod 3.1%, a7 integrin act 0.9% and IL-2 act 0.3.
Screening CC(=O)c1ccc(NC(=O)c2ccc(N3CCCC3=O)cc2)cc1 returned Chronic BCR inh 1.4%, Nrf2 activator -0.7%, BRCA1 expr act 16.6%, N370S GC mod 2.6%, a7 integrin act -4.8% and IL-2 act -0.1.
For O=C(Cc1cccs1)N/N=C/C=C\c1ccco1 the results were Chronic BCR inh inconclusive, Nrf2 activator 11.2µM*, BRCA1 expr act 75.7%, N370S GC mod -0.3%, a7 integrin act -1.4% and IL-2 act 1.9.
Screening COC(=O)c1c(NC(=O)CC2Nc3cc(C)c(C)cc3NC2=O)sc(C)c1C (centres undefined) returned Chronic BCR inh inconclusive, Nrf2 activator 0.3%, BRCA1 expr act 13.3%, N370S GC mod 7.3%, a7 integrin act -2.5% and IL-2 act 61.7*.
O=C(N/N=C/c1c(Cl)cccc1Cl)c1ccc(F)cc1 was read as Chronic BCR inh inconclusive, Nrf2 activator inconclusive, BRCA1 expr act -11.3%, N370S GC mod 4.1%, a7 integrin act -17.1% and IL-2 act -1.8.
Screening O=C(/C=C/c1cccc(Cl)c1Cl)OCC(=O)N1CCOCC1 returned Chronic BCR inh 10.5%, Nrf2 activator 17.8µM*, BRCA1 expr act 15.8%, N370S GC mod 0.1%, a7 integrin act -5.8% and IL-2 act -0.7.
Screening COC(=O)C(=Cc1ccc(-c2ccsc2C(=O)OC)o1)C(=O)OC returned Chronic BCR inh inconclusive, Nrf2 activator 12.6µM*, BRCA1 expr act 5.4%, N370S GC mod 5.6%, a7 integrin act -3.2% and IL-2 act -2.6.
For CCN(CC)c1ccc(Nc2nc(-c3cccnc3)cs2)cc1 the results were Chronic BCR inh -6.0%, Nrf2 activator -0.5%, BRCA1 expr act 3.98µM*, N370S GC mod -11.3%, a7 integrin act 0.0% and IL-2 act -1.5.
`Cc1cccc(/C(N)=N/OC(=O)CCc2ccccc2)c1` gave Chronic BCR inh inconclusive, Nrf2 activator 4.7%, BRCA1 expr act 12.6µM*, N370S GC mod 4.3%, a7 integrin act 8.8% and IL-2 act 0.3.
`COc1ccc(-c2cc(C)no2)cc1S(=O)(=O)Nc1cccc(C(F)(F)F)c1` gave Nrf2 activator 0.8%.
`CCOc1ccccc1-c1nnc2n1N=C(c1cc(OC)cc(OC)c1)CS2` gave N370S GC mod -3.3%.
For COc1cccc(NC(=O)N(Cc2c[nH]c3ccccc23)C2CCCCCC2)c1 the results were Nrf2 activator 3.6% and BRCA1 expr act -53.3%.
